Measured values taken from the supplement of paper PMC6411743.
± gives the standard deviation of the averaged measurements. The full data set covers some 5,400 targets. This sample favours those with the largest changes.

compound: Nc1nc2c(ncn2[C@@H]2O[C@H](COP(=O)(O)OP(=O)(O)OP(=O)(O)O)[C@@H](O)[C@H]2O)c(=O)[nH]1 [guanosine triphosphate]; experiment: NP40-soluble protein abundance relative to vehicle (solubility fold change) (ratio); higher = more soluble protein in presence of GTP; settings: concentration: 6mM
Procedure, shortened: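 In three independent experiments, Jurkat crude lysate made by Dounce homogenisation was treated for 10 min at room temperature and then 3 min at 37 °C with eight concentrations ranging from 0.1 to 10 mM. It was then solubilised with 0.8% NP40 plus benzonase for 60 min at 4 °C and ultracentrifuged. The supernatant was TMT-labelled for LC-MS/MS, and each value is the fold change against the detergent-processed vehicle for the same replicate, using vsn-normalised intensities.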

Sequence of UniProt Q6I9Y2 (Q6I9Y2 whole entry): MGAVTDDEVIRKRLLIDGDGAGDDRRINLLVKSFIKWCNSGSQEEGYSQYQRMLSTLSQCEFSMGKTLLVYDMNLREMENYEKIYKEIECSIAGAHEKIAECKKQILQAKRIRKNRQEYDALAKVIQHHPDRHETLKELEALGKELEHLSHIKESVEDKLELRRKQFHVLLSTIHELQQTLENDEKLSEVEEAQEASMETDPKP
Sequence of UniProt Q7Z3B4 (Q7Z3B4 whole entry): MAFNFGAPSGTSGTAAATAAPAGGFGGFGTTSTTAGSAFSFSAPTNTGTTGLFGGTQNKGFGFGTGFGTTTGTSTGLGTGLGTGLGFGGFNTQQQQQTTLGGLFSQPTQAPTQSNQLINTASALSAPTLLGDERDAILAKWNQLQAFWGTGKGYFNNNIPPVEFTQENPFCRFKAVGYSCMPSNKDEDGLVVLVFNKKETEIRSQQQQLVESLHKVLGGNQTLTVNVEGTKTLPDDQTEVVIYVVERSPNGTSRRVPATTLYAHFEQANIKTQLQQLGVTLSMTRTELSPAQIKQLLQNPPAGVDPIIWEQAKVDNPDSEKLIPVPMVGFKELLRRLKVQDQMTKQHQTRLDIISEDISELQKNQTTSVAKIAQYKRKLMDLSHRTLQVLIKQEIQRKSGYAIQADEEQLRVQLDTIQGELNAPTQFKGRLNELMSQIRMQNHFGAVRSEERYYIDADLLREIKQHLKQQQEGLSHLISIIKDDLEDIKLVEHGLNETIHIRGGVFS
Sequence of UniProt Q13496 (Q13496 whole entry): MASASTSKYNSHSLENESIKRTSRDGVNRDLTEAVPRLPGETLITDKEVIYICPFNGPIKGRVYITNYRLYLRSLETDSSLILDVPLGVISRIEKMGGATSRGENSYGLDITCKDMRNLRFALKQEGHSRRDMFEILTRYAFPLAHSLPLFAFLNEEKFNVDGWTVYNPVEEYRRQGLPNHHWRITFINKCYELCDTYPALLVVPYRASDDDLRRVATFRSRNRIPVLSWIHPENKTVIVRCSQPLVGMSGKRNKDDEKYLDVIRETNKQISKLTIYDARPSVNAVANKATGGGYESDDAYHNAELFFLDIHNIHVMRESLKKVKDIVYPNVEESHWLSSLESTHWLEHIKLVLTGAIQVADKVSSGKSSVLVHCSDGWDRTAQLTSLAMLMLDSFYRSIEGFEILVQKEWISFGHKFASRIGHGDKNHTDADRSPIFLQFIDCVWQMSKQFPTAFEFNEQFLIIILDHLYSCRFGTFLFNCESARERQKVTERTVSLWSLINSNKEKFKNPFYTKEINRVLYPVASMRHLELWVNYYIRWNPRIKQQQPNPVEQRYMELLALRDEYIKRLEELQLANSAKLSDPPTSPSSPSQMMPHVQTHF
Sequence of UniProt Q92499 (Q92499 whole entry): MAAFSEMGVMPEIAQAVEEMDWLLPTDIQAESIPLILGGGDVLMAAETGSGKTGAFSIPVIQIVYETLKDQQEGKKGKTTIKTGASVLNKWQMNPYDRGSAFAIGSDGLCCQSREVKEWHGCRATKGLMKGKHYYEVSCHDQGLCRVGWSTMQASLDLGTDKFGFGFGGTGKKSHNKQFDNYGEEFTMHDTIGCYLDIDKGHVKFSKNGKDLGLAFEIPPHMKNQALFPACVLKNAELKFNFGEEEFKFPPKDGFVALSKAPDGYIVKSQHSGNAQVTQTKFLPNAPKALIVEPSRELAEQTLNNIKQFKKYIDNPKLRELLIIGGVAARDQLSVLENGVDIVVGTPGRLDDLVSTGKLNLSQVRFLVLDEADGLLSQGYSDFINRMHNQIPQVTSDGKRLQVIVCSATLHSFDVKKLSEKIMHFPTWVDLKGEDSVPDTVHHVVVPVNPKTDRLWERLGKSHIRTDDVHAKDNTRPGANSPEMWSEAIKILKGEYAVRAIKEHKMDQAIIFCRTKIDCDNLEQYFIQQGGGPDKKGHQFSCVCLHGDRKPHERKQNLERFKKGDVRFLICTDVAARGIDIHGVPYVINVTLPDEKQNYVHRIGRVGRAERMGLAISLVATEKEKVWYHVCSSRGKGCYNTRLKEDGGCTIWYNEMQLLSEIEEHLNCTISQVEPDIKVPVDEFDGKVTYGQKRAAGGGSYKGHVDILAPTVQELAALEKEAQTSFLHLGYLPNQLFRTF
Sequence of UniProt Q13200 (Q13200 whole entry): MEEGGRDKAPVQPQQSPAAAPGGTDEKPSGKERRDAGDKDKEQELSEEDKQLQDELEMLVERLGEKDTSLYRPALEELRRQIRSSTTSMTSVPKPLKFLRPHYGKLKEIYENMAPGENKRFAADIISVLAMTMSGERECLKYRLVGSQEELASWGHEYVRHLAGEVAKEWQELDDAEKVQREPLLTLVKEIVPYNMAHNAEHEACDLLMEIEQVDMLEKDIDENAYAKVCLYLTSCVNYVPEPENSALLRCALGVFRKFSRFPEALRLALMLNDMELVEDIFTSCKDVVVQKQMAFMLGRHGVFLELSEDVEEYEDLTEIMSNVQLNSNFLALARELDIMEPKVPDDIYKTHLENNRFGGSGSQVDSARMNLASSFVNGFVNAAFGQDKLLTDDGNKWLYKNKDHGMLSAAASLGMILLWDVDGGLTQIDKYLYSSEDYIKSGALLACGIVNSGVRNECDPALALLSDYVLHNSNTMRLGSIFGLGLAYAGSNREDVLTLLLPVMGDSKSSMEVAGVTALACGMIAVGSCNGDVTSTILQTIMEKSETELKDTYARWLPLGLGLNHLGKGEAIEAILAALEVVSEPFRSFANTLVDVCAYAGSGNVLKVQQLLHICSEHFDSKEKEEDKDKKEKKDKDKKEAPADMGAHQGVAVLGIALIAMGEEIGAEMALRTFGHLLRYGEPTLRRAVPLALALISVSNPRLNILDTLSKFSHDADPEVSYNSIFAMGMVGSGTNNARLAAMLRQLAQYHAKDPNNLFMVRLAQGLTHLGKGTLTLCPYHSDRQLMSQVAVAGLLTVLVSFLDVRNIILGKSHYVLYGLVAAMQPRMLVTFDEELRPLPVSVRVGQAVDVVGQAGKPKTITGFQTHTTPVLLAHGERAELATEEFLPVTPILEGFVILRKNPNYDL
Sequence of UniProt Q8TC12 (Q8TC12 whole entry): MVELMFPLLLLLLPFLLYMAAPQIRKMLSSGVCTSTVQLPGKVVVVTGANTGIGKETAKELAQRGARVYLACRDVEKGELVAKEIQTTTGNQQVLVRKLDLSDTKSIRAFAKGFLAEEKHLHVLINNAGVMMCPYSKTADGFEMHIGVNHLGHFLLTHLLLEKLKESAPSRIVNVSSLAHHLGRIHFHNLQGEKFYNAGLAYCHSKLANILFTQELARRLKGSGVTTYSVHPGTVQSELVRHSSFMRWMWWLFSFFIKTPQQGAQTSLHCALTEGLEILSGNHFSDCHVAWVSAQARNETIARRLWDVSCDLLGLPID
Sequence of UniProt Q86W42 (Q86W42 whole entry): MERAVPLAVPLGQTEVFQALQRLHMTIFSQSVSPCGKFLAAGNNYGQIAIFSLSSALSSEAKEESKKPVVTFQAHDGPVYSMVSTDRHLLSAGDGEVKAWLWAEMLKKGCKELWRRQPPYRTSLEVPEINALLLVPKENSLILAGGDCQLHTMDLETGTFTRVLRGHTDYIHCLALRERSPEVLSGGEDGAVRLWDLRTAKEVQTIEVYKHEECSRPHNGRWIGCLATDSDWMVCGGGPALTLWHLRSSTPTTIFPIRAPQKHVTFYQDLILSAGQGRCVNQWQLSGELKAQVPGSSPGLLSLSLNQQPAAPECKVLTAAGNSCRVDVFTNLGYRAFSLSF
Sequence of UniProt Q86Y37 (Q86Y37 whole entry): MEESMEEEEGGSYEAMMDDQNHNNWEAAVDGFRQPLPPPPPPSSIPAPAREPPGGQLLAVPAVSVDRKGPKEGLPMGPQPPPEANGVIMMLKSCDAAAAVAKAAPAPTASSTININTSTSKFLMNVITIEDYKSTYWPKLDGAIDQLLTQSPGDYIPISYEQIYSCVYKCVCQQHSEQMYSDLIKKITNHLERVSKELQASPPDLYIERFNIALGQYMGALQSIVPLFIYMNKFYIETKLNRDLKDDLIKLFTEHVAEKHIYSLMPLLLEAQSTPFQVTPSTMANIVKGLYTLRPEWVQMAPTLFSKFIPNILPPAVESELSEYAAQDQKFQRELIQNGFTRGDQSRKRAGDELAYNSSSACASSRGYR
Sequence of UniProt Q8NB16 (Q8NB16 whole entry): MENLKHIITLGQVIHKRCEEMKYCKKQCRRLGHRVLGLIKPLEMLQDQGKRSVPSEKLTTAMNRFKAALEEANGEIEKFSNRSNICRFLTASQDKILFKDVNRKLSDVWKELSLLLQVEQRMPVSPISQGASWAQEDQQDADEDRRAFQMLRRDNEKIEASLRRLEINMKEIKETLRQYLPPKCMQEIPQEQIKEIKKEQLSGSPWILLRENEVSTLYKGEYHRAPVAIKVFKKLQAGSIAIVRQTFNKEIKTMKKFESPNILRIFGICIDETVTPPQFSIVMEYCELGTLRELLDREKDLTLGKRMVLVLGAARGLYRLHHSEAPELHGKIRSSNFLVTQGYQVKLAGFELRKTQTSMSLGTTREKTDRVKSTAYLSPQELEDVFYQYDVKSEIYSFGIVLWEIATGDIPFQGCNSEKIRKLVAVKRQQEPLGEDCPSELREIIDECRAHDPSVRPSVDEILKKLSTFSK
Sequence of UniProt Q8NC56 (Q8NC56 whole entry): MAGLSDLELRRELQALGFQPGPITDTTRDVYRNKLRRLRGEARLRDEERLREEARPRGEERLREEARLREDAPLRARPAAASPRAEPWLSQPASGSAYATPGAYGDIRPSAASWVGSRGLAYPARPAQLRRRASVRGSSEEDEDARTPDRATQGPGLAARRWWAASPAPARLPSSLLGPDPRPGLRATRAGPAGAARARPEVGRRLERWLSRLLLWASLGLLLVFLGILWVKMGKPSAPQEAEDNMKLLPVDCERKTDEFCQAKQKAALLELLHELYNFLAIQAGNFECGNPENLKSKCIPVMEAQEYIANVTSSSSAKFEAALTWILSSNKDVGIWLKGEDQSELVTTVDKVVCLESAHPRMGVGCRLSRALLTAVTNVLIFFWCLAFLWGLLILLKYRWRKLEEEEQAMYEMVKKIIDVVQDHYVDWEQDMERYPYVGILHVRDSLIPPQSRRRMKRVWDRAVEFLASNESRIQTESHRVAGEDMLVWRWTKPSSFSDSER

Point of comparison: MLKL (UniProt Q8NB16), NP40-soluble protein abundance 0.874 ± 0.032. Against it:
- UniProt P55072 — within error, 1.03 ± 0.14
- YRDC (UniProt Q86U90) — within error, 0.899 ± 0.026
- UniProt Q86U86|Q86U86-8|Q86U86-2|Q86U86-4|Q86U86-5|Q86U86-7|Q86U86-9 — higher, 1.61 ± 0.16
- UniProt Q5K651|C9JKF1 — higher, 0.959 ± 0.047
- UniProt Q7Z3B4|Q7Z3B4-3 — higher, 1.07 ± 0.065
- UniProt Q16630|Q16630-2 — higher, 2.58 ± 0.45
- AARS2 (UniProt Q5JTZ9) — higher, 0.948 ± 0.04
- UniProt Q10567|Q10567-2|Q10567-3 — within error, 0.919 ± 0.051
- UniProt Q12872|Q12872-2 — higher, 1.52 ± 0.068
- PSMD2 (UniProt Q13200) — within error, 1.08 ± 0.2
- UniProt Q86Y37|Q86Y37-4 — within error, 0.905 ± 0.048
- UniProt Q16864|Q16864-2 — higher, 1.02 ± 0.034
- LEMD2 (UniProt Q8NC56) — higher, 1.42 ± 0.11
- UniProt Q13428|Q13428-3|Q13428-4|Q13428-7 — higher, 1.13 ± 0.14
- DHX9 (UniProt Q08211) — higher, 1.49 ± 0.37
- THOC7 (UniProt Q6I9Y2) — higher, 2.51 ± 0.63
- DDX1 (UniProt Q92499) — higher, 0.993 ± 0.063
- EDC4 (UniProt Q6P2E9) — higher, 1.02 ± 0.032
- P86790|P86791 (UniProt P86791+P86790) — higher, 0.948 ± 0.038
- RAB8A (UniProt P61006) — within error, 0.858 ± 0.085
- MBLAC2 (UniProt Q68D91) — within error, 0.941 ± 0.13
- SNW1 (UniProt Q13573) — higher, 0.959 ± 0.041
- UniProt Q13427|E9PG73 — higher, 1.12 ± 0.12
- UniProt Q63HQ0 — within error, 0.961 ± 0.12
- UniProt P62277 — within error, 0.796 ± 0.27
- EXOSC7 (UniProt Q15024) — higher, 1.17 ± 0.12
- CCDC25 (UniProt Q86WR0) — within error, 0.842 ± 0.084
- UniProt P60228 — higher, 1.44 ± 0.33
- UniProt Q86W42|Q86W42-2 — higher, 2.29 ± 0.68
- UniProt Q6UXH1|Q6UXH1-4|Q6UXH1-5|Q6UXH1-6 — within error, 0.959 ± 0.12
- UniProt Q14103-3|D6RF44|Q14103-4 — within error, 0.915 ± 0.084
- MTM1 (UniProt Q13496) — within error, 0.962 ± 0.093
- UniProt Q7KZN9|Q7KZN9-2 — within error, 0.924 ± 0.037
- KPNB1 (UniProt Q14974) — higher, 0.993 ± 0.033
- RDH11 (UniProt Q8TC12) — within error, 0.88 ± 0.015
- TWF2 (UniProt Q6IBS0) — higher, 1.01 ± 0.013
- PDCD6IP (UniProt Q8WUM4) — within error, 0.895 ± 0.064
- UniProt Q14444|Q14444-2 — higher, 1.11 ± 0.1

same assay, conditions: concentration: 8mM

Point of comparison: UniProt Q7KZN9|Q7KZN9-2, NP40-soluble protein abundance 0.907 ± 0.029. Against it:
- UniProt P55072 — within error, 1 ± 0.1
- YRDC (UniProt Q86U90) — within error, 0.871 ± 0.07
- UniProt Q86U86|Q86U86-8|Q86U86-2|Q86U86-4|Q86U86-5|Q86U86-7|Q86U86-9 — higher, 1.72 ± 0.16
- UniProt Q5K651|C9JKF1 — higher, 0.985 ± 0.045
- UniProt Q7Z3B4|Q7Z3B4-3 — higher, 1.12 ± 0.055
- UniProt Q16630|Q16630-2 — higher, 2.71 ± 0.58
- AARS2 (UniProt Q5JTZ9) — within error, 0.925 ± 0.03
- UniProt Q10567|Q10567-2|Q10567-3 — within error, 0.921 ± 0.05
- UniProt Q12872|Q12872-2 — higher, 1.7 ± 0.13
- PSMD2 (UniProt Q13200) — within error, 1.04 ± 0.16
- UniProt Q86Y37|Q86Y37-4 — within error, 0.87 ± 0.057
- UniProt Q16864|Q16864-2 — within error, 0.992 ± 0.073
- LEMD2 (UniProt Q8NC56) — higher, 1.48 ± 0.14
- UniProt Q13428|Q13428-3|Q13428-4|Q13428-7 — higher, 1.17 ± 0.17
- DHX9 (UniProt Q08211) — higher, 1.52 ± 0.3
- THOC7 (UniProt Q6I9Y2) — higher, 2.43 ± 0.56
- DDX1 (UniProt Q92499) — higher, 0.971 ± 0.013
- EDC4 (UniProt Q6P2E9) — higher, 1.02 ± 0.057
- P86790|P86791 (UniProt P86791+P86790) — within error, 0.943 ± 0.029
- RAB8A (UniProt P61006) — lower, 0.828 ± 0.046
- MBLAC2 (UniProt Q68D91) — within error, 0.952 ± 0.097
- SNW1 (UniProt Q13573) — higher, 1.01 ± 0.046
- UniProt Q13427|E9PG73 — higher, 1.21 ± 0.18
- UniProt Q63HQ0 — within error, 0.952 ± 0.091
- MLKL (UniProt Q8NB16) — within error, 0.868 ± 0.045
- UniProt P62277 — lower, 0.626 ± 0.17
- EXOSC7 (UniProt Q15024) — higher, 1.22 ± 0.077
- CCDC25 (UniProt Q86WR0) — within error, 0.876 ± 0.059
- UniProt P60228 — higher, 1.58 ± 0.3
- UniProt Q86W42|Q86W42-2 — higher, 2.26 ± 0.54
- UniProt Q6UXH1|Q6UXH1-4|Q6UXH1-5|Q6UXH1-6 — within error, 0.95 ± 0.061
- UniProt Q14103-3|D6RF44|Q14103-4 — within error, 0.947 ± 0.11
- MTM1 (UniProt Q13496) — within error, 0.93 ± 0.057
- KPNB1 (UniProt Q14974) — higher, 1 ± 0.033
- RDH11 (UniProt Q8TC12) — within error, 0.824 ± 0.084
- TWF2 (UniProt Q6IBS0) — within error, 0.95 ± 0.032
- PDCD6IP (UniProt Q8WUM4) — within error, 0.904 ± 0.053
- UniProt Q14444|Q14444-2 — higher, 1.16 ± 0.057

same assay, conditions: concentration: 10mM

Point of comparison: UniProt Q10567|Q10567-2|Q10567-3, NP40-soluble protein abundance 0.924 ± 0.054. Against it:
- UniProt P55072 — within error, 1 ± 0.11
- YRDC (UniProt Q86U90) — within error, 0.916 ± 0.055
- UniProt Q86U86|Q86U86-8|Q86U86-2|Q86U86-4|Q86U86-5|Q86U86-7|Q86U86-9 — higher, 1.78 ± 0.18
- UniProt Q5K651|C9JKF1 — within error, 0.949 ± 0.088
- UniProt Q7Z3B4|Q7Z3B4-3 — higher, 1.18 ± 0.092
- UniProt Q16630|Q16630-2 — higher, 2.75 ± 0.56
- AARS2 (UniProt Q5JTZ9) — within error, 0.925 ± 0.045
- UniProt Q12872|Q12872-2 — higher, 1.78 ± 0.13
- PSMD2 (UniProt Q13200) — within error, 1 ± 0.15
- UniProt Q86Y37|Q86Y37-4 — within error, 0.889 ± 0.054
- UniProt Q16864|Q16864-2 — higher, 1.02 ± 0.027
- LEMD2 (UniProt Q8NC56) — higher, 1.49 ± 0.21
- UniProt Q13428|Q13428-3|Q13428-4|Q13428-7 — higher, 1.23 ± 0.23
- DHX9 (UniProt Q08211) — higher, 1.64 ± 0.33
- THOC7 (UniProt Q6I9Y2) — higher, 2.78 ± 0.98
- DDX1 (UniProt Q92499) — within error, 0.961 ± 0.038
- EDC4 (UniProt Q6P2E9) — higher, 1.04 ± 0.046
- P86790|P86791 (UniProt P86791+P86790) — the same, 0.924 ± 0.0097
- RAB8A (UniProt P61006) — within error, 0.81 ± 0.075
- MBLAC2 (UniProt Q68D91) — within error, 0.929 ± 0.14
- SNW1 (UniProt Q13573) — higher, 1.03 ± 0.051
- UniProt Q13427|E9PG73 — higher, 1.2 ± 0.2
- UniProt Q63HQ0 — within error, 0.972 ± 0.11
- MLKL (UniProt Q8NB16) — lower, 0.837 ± 0.024
- UniProt P62277 — within error, 0.816 ± 0.29
- EXOSC7 (UniProt Q15024) — higher, 1.18 ± 0.061
- CCDC25 (UniProt Q86WR0) — within error, 0.863 ± 0.068
- UniProt P60228 — higher, 1.75 ± 0.38
- UniProt Q86W42|Q86W42-2 — higher, 2.31 ± 0.65
- UniProt Q6UXH1|Q6UXH1-4|Q6UXH1-5|Q6UXH1-6 — within error, 0.956 ± 0.088
- UniProt Q14103-3|D6RF44|Q14103-4 — within error, 0.929 ± 0.11
- MTM1 (UniProt Q13496) — within error, 0.891 ± 0.087
- UniProt Q7KZN9|Q7KZN9-2 — within error, 0.931 ± 0.042
- KPNB1 (UniProt Q14974) — within error, 0.992 ± 0.028
- RDH11 (UniProt Q8TC12) — lower, 0.782 ± 0.082
- TWF2 (UniProt Q6IBS0) — within error, 0.951 ± 0.012
- PDCD6IP (UniProt Q8WUM4) — within error, 0.883 ± 0.07
- UniProt Q14444|Q14444-2 — higher, 1.13 ± 0.11
